For one sequence, binding signal results are on record in article PMC7862700, “An all-to-all approach to the identification of sequence-specific readers for epigenetic DNA modifications on cytosine”.

What all share (assay): DAPPL (digital affinity profiling via proximity ligation, sequencing); 10 mM Tris-HCl pH 7.5, 50 mM NaCl, 1 mM DTT, 4% glycerol, room temperature, 30 min; GST-TFs on glutathione beads, 16-mer random dsDNA library, 0.1% formaldehyde crosslink after washing; high values mean tight binding
Common to all, as to details: protein: recombinant; tags: N-terminal GST; dsDNA, one strand shown

One assay addresses T1, GABPA (Homo sapiens, UniProt Q06546 1-454).
T1 sequence: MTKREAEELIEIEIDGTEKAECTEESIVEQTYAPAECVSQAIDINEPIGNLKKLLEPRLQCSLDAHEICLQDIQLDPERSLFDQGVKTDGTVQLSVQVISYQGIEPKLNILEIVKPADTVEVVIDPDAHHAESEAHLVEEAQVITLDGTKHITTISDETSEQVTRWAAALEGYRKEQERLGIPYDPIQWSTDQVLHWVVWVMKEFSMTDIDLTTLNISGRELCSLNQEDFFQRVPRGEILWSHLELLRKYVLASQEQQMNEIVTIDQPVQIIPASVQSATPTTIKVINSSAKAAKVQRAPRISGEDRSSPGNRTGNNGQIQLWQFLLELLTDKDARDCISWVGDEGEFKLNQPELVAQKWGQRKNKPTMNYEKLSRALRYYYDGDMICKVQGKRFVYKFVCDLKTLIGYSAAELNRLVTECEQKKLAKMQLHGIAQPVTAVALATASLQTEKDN
The gist of the method: (§1)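 A tag-only sample was pooled with DNA-barcoded human transcription factors that had been expressed in yeast as GST fusions and captured on glutathione beads. The pools were incubated for 30 min at room temperature with 200 nmole of a random double-stranded 16-mer DNA library in Tris/NaCl/DTT/glycerol buffer, then washed, crosslinked with 0.1% formaldehyde, proximity-ligated (BsaI/T4 ligase, 1 h, 37 °C), PCR-amplified and sequenced on an Illumina NextSeq500. Binding signal is each hexamer's read frequency for a factor divided by its frequency for the tag-only sample.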

In a further assay the target is T2, ERG (Homo sapiens, UniProt P11308 1-479).
T2 sequence: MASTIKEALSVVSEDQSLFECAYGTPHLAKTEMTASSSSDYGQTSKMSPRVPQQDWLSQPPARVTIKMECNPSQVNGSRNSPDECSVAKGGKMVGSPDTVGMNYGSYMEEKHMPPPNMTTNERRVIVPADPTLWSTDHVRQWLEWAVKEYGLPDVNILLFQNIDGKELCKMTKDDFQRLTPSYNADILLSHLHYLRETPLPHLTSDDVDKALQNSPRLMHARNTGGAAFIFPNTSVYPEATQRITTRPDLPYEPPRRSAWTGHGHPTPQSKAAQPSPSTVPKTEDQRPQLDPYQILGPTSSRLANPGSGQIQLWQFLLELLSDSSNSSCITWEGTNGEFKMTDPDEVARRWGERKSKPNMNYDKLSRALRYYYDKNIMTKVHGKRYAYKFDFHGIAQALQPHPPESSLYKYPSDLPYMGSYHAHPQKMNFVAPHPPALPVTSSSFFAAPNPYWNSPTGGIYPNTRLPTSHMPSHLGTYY
The gist of the method:
as §1

Another assay concerns the target ELF1 (Homo sapiens, UniProt P32519 1-619). The gist of the method: as §1
The next assay deals with T3, EHF (Homo sapiens, UniProt Q9NZC4 1-300).
T3 sequence: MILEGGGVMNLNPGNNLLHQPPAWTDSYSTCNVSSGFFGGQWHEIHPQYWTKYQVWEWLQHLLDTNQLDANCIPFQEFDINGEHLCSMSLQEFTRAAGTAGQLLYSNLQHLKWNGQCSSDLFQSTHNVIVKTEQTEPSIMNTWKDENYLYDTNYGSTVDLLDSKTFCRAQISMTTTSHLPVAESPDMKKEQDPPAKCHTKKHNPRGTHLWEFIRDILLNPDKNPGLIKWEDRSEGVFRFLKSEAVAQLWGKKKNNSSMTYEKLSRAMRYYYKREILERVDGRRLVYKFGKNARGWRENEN
The gist of the method:
as §1

The target of the next assay is SPIB (Homo sapiens, UniProt Q01892 1-262). An outline of the steps:
as §1

A further assay deals with T4, ELK3 (Homo sapiens, UniProt P41970 1-407).
T4 sequence: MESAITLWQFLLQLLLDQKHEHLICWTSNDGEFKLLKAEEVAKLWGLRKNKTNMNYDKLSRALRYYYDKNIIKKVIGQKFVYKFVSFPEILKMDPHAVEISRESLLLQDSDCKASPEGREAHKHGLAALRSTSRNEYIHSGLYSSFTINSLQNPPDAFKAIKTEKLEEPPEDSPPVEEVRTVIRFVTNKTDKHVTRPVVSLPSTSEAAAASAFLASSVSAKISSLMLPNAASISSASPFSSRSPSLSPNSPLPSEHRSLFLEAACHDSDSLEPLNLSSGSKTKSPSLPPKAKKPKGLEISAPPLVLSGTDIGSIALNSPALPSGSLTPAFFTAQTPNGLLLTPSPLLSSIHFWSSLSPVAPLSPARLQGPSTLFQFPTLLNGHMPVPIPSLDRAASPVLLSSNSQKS
An outline of the steps:
as §1

The next assay addresses ETV5 (Homo sapiens, UniProt P41161 1-510). An outline of the steps:
as §1

Another assay has as its target T5, SPIC (Homo sapiens, UniProt Q8N5J4 1-248).
T5 sequence: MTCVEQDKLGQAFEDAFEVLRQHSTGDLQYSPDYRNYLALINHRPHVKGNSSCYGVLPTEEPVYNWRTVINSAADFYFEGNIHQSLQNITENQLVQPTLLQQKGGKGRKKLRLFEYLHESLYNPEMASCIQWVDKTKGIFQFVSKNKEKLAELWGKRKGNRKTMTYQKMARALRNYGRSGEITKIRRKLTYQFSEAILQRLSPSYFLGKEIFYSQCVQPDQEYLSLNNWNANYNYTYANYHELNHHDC
The gist of the method: as §1

The next assay deals with T6, ELF3 (Homo sapiens, UniProt P78545 1-371).
T6 sequence: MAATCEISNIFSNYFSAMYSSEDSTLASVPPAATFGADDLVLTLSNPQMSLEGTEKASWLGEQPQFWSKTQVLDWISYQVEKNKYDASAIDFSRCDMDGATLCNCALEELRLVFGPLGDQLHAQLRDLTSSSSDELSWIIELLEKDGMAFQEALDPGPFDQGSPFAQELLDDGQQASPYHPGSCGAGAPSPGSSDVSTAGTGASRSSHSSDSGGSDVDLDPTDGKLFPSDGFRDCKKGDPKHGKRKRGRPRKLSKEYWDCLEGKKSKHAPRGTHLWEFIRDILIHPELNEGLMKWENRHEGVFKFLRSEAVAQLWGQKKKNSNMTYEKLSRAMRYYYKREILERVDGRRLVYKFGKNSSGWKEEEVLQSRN
An outline of the steps: as §1

The next assay deals with ETV1 (Homo sapiens, UniProt P50549 1-477). An outline of the steps: as §1
A further assay deals with T7, ERF (Homo sapiens, UniProt P50548 1-548).
T7 sequence: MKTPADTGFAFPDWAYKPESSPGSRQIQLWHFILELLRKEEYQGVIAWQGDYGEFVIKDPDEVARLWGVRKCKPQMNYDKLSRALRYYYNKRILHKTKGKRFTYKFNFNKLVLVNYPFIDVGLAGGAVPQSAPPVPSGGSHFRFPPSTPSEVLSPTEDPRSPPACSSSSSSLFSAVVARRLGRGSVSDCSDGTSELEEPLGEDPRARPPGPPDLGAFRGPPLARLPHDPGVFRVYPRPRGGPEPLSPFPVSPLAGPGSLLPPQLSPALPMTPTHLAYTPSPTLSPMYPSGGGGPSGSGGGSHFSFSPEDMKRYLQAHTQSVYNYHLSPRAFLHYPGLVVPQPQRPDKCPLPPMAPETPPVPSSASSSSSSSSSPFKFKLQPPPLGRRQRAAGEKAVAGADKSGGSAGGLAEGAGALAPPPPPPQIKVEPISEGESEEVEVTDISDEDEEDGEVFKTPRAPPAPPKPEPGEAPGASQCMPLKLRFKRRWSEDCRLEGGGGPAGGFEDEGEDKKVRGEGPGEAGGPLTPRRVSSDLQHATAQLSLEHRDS
An outline of the steps: as §1

The next assay addresses T8, ETV3L (Homo sapiens, UniProt Q6ZN32 1-361).
T8 sequence: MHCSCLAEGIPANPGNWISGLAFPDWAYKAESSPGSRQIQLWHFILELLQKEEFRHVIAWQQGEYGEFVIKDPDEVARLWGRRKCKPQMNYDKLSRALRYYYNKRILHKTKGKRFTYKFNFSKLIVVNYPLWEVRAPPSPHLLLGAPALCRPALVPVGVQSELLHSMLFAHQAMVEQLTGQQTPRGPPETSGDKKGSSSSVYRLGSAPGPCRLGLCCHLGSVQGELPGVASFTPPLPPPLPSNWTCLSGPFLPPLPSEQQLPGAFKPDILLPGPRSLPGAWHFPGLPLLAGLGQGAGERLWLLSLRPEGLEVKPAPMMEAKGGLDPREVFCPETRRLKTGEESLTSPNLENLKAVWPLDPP
The gist of the method: as §1

The target of a further assay is T9, ETS2 (Homo sapiens, UniProt P15036 1-469).
T9 sequence: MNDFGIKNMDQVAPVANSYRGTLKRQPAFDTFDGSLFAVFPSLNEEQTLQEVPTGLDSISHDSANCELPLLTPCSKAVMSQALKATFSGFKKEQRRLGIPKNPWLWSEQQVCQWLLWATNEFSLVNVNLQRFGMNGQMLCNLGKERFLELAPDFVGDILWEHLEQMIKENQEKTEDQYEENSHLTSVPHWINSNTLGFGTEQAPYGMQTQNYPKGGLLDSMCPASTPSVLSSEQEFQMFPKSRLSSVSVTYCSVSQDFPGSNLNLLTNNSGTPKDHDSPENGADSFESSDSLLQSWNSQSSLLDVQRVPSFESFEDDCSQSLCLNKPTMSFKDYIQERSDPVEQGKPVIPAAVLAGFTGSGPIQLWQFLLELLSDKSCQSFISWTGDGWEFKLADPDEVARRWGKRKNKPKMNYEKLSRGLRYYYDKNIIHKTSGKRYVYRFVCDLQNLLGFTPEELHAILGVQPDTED
The gist of the method: as §1

The target in another assay is T10, ETV7 (Homo sapiens, UniProt Q9Y603 1-341).
T10 sequence: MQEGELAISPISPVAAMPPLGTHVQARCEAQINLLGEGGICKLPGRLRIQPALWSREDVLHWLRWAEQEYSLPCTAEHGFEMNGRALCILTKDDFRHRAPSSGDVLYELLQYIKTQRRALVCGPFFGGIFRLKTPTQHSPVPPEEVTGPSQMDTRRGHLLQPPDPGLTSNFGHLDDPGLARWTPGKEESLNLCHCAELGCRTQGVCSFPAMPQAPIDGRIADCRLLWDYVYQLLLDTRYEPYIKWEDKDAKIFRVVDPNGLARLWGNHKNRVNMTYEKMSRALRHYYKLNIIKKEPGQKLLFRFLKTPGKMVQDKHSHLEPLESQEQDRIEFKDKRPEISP
An outline of the steps:
as §1

In the next assay the target is ETV6 (Homo sapiens, UniProt P41212 1-452). An outline of the steps: as §1
Chain of ETV6 (P41212 whole entry): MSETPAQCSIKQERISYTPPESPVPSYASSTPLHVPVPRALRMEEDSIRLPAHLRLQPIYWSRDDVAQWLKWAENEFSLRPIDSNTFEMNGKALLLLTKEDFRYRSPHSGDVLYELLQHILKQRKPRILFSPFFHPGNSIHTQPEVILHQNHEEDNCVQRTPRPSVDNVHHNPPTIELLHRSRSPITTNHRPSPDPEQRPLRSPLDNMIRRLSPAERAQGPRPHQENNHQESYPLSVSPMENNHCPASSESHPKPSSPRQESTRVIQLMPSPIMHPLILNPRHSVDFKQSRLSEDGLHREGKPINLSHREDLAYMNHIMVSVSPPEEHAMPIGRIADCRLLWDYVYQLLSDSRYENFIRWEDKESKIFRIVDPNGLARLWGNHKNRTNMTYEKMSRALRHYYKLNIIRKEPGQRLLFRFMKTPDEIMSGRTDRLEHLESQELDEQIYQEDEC

Chain of ELF1 (P32519 whole entry): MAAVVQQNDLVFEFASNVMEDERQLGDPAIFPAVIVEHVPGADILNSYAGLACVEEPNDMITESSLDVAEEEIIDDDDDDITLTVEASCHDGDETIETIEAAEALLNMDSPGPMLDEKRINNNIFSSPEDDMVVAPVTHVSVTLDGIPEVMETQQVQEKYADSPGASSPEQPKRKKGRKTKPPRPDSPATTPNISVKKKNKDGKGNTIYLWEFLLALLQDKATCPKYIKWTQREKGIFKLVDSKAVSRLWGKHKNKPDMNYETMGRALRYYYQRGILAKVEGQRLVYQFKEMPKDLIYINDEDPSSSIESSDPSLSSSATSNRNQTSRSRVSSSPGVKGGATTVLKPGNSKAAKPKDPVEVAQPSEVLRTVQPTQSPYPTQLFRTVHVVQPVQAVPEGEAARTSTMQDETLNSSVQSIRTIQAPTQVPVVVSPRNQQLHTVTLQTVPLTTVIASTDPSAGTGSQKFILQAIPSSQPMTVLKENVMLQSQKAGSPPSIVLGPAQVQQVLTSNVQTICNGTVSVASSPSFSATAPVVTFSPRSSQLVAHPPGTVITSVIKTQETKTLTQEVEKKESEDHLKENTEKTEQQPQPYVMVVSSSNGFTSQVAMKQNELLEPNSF
Chain of ETV5 (P41161 whole entry): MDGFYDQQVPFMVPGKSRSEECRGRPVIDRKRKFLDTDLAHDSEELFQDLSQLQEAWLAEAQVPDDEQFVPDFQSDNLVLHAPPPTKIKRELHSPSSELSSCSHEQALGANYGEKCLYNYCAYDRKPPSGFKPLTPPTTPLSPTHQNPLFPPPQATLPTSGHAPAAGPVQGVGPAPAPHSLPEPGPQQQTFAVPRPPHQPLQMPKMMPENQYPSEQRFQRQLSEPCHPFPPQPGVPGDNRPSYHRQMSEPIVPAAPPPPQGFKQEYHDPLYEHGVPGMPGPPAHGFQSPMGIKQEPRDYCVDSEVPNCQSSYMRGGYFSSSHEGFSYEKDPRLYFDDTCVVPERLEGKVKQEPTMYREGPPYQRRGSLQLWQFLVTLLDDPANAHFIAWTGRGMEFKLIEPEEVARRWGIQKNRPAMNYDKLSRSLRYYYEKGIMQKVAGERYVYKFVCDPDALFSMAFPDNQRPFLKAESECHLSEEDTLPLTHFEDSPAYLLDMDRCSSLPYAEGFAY
Chain of ETV1 (P50549 whole entry): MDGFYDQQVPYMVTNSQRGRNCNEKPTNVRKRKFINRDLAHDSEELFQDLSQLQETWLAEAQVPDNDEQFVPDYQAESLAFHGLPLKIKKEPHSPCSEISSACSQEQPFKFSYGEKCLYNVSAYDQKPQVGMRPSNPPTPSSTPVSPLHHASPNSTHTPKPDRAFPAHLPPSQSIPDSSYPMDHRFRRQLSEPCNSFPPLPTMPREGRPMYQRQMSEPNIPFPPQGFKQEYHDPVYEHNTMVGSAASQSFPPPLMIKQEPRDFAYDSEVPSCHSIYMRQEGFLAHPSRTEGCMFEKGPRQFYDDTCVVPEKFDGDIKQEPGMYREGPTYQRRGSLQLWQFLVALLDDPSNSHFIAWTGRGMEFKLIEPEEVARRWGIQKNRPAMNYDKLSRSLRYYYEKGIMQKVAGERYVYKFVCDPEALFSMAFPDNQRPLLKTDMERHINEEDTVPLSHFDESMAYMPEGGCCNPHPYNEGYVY
Chain of SPIB (Q01892 whole entry): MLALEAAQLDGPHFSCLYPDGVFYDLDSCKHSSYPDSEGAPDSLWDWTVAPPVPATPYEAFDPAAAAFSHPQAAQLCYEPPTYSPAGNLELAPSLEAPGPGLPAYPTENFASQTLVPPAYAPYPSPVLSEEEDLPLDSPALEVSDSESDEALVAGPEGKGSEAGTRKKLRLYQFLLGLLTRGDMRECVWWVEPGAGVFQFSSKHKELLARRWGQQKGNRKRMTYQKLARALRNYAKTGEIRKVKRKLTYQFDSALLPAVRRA

With ATAGGC, the binding signal with GABPA is 1.01 fold enrichment (6-mer frequency, TF over GST control); with ERG, 1.01 fold enrichment (6-mer frequency, TF over GST control); with ELF1, 1.03 fold enrichment (6-mer frequency, TF over GST control); in the assay with EHF, 1.04 fold enrichment (6-mer frequency, TF over GST control); with SPIB it was 1.11 fold enrichment (6-mer frequency, TF over GST control); with ELK3 it was 1.02 fold enrichment (6-mer frequency, TF over GST control). The binding signal was 1.1 fold enrichment (6-mer frequency, TF over GST control) with ETV5; 1.06 fold enrichment (6-mer frequency, TF over GST control) in the assay with SPIC; 1.07 fold enrichment (6-mer frequency, TF over GST control) in the assay with ELF3; 1.01 fold enrichment (6-mer frequency, TF over GST control) with ETV1; 1.04 fold enrichment (6-mer frequency, TF over GST control) with ERF; 1.02 fold enrichment (6-mer frequency, TF over GST control) with ETV3L. Besides, the binding signal in the assay with ETS2 was 1.01 fold enrichment (6-mer frequency, TF over GST control); with ETV7, 1.01 fold enrichment (6-mer frequency, TF over GST control); in the assay with ETV6, 1.04 fold enrichment (6-mer frequency, TF over GST control).
